From PubChem BioAssay (NCATS)
Inconclusive results are not listed. A number with no mark means an inactive call. Calls of active or inactive are those of the source. The call rests on the fitted dose curve; in most records, active means well fitted inhibition curve with a large enough effect; inconclusive means small, poorly fitted or top-dose-only effect; inactive means no such curve, though single readings can be large or run the other way.

What follows are compounds tested on Zika virus NS2B-NS3 protease (linked construct) (assay: Primary screen NINDS Rhodamine qHTS for Zika virus inhibitors (AID 1347160; further: nearly all actives have a fitted effect of over 55% in size)). Conditions: purified NS2B-NS3 protease, Rhodamine110 substrate fluorescence; series mostly up to 57.1 µM; activity change, negative = inhibition: at the top concentration.
In short: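 Rhodamine110-peptide cleavage (1.5 µM substrate) by 25 nM linked NS2B-NS3 enzyme at pH 8.0 (Tris, Tween 20), after 15 min RT preincubation with compounds; 15-min fluorescence change normalized to controls and Hill-fitted.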
On the % scale 0 is the no-effect control and ±100 the full control effect.

SMILES | activity change, negative = inhibition | outcome
Cc1cccc(C)c1-n1c(=O)c2cnc(Nc3ccc(N4CCN(C)CC4)cc3)nc2n2c3ccccc3nc12 | 98.1% | 
C=C(F)c1sc(CNCCCNc2cc(=O)c3ccccc3[nH]2)c(C)c1Br | 111% | 
OCc1ccc(O[C@@H]2O[C@H](CO)[C@@H](O)[C@H](O)[C@H]2O)cc1 |  | inactive
COC(=O)c1ccccc1O[C@@H]1O[C@H](CO)[C@@H](O)[C@H](O)[C@H]1O[C@@H]1O[C@@H](C)[C@H](O)[C@@H](O)[C@H]1O | -16.5% [at 33.1 µM] | 
O=C(O)CC(=O)OC[C@H]1O[C@@H](Oc2ccc3c(c2)OC[C@H]2c4cc5c(cc4O[C@@H]32)OCO5)[C@H](O)[C@@H](O)[C@@H]1O |  | inactive [at 33.1 µM]
C=CC(C)(O)CC[C@H]1C(=C)CCC2[C@](C)(C(=O)O)CCC[C@@]21C (stereo partly specified) | -4.74% [at 33.1 µM] | 
CC(=O)C1=CCC2C3CCC4CC(O[C@@H]5O[C@H](CO)[C@@H](O[C@@H]6O[C@@H](C)[C@H](O)[C@@H](O)[C@H]6O)[C@H](O)[C@H]5O[C@@H]5O[C@H](CO)[C@@H](O)[C@H](O)[C@H]5O)CCC4(C)C3CCC12C (stereo partly specified) | 25.5% [at 15.1 µM] | 
C=C1CCC2C(C)(C)C(O)CCC2(C)C1CCC(C)CCOC(C)=O (stereo unspecified) | -31% [at 33.1 µM] | 
COc1cc2c(cc1OC)-c1[nH]nc(Nc3cccc(F)c3)c1C2 | -1.75% | 
O=C1C=CC(O)(/C=C/C(=O)OC[C@H]2O[C@@H](Oc3ccc(O)cc3)[C@H](O)[C@@H](O)[C@@H]2O)C=C1 | 17.9% [at 33.1 µM] | 
Cc1nc([C@](C)(O)CO)sc1-c1cnc(N)c(O[C@H](C)c2cc(F)ccc2-n2nccn2)c1 | 37.9% | 
CC(C)(C)c1cc(Br)cc([C@H](CC(=O)O)NC(=O)CNC(=O)c2cc(O)cc(NC3=NCC(O)CN3)c2)c1 (stereo partly specified) |  | inactive
COC(C(=O)N1Cc2[nH]nc(NC(=O)c3ccc(N4CCN(C)CC4)cc3)c2C1)c1ccccc1 (stereo unspecified) | -10.9% | 
CC1(C)CCC2(C(=O)OC3OC(CO)C(O)C(O)C3O)CCC3(C)C(=CCC4C5(C)CCC(OC6OC(C(=O)O)C(OC7OC(CO)C(O)C(O)C7O)C(OC7OC(CO)C(O)C(O)C7O)C6O)C(C)(C)C5CCC43C)C2C1 (stereo unspecified) | -1.34% [at 15.1 µM] | 
CCOc1cc2ncc(C#N)c(Nc3ccc(F)c(Cl)c3)c2cc1NC(=O)/C=C/CN(C)C | 147% | 
COc1cc(Br)c(S(=O)(=O)Nc2ccc(C(F)(F)F)c(O[C@@H]3CCN(C)C3)c2)cc1OC | 18.4% | 
CC(C)=CCC(O)/C(C)=C/CO[C@@H]1O[C@H](CO)[C@@H](O)[C@H](O)[C@H]1O (stereo partly specified) | -0.897% [at 33.1 µM] | 
CC(=O)OC1C(O)C2C(C)C3=CC(=O)OC3(O)CC2C2(C)CCCC(C)(CO)C12 (stereo unspecified) | 15.7% [at 33.1 µM] | 
C[C@@H]1O[C@@H](O[C@H]2[C@H](O)[C@@H](O)[C@H](O[C@H]3[C@H](O[C@H]4CC[C@@]5(C)C(=CC[C@@H]6C5CC[C@]5(C)[C@@H]7[C@H](C[C@@H]65)O[C@]5(CC[C@@](C)(CO[C@@H]6O[C@H](CO)[C@@H](O)[C@H](O)[C@H]6O)O5)[C@H]7C)C4)O[C@H](CO)[C@@H](O)[C@@H]3O)O[C@@H]2CO)[C@H](O)[C@H](O)[C@H]1O (stereo partly specified) |  | inactive [at 15.1 µM]
CC(C)c1nc(-c2ccc(NC(=O)Nc3cccc(C(F)(F)F)c3)c3ccccc23)c2c(N)nccn12 | 69% | 
CN[C@H](CC(C)C)C(=O)N[C@H]1C(=O)N[C@@H](CC(N)=O)C(=O)N[C@H]2C(=O)N[C@H]3C(=O)N[C@H](C(=O)N[C@H](C(=O)O)c4cc(O)cc(O)c4-c4cc3ccc4O)[C@H](O[C@H]3C[C@](C)(N)[C@@H](O)[C@H](C)O3)c3ccc(c(Cl)c3)Oc3cc2cc(c3O[C@@H]2O[C@H](CO)[C@@H](O)[C@H](O)[C@H]2O[C@H]2C[C@](C)(NCc3ccc(-c4ccc(Cl)cc4)cc3)[C@@H](O)[C@H](C)O2)Oc2ccc(cc2Cl)[C@H]1O | 190% [at 15.1 µM] | 
FC(F)(F)c1ccc(Nc2nc(-c3c(C(F)(F)F)nc4ccccn34)cs2)cc1 | 40.2% | 
COc1c2c(c(C)c3c1C(=O)OC3)O[C@@]1(C)CC(O)C(C(C)(C)O)[C@](C)(CCC(=O)O)[C@H]1C2 (stereo partly specified) | 22.5% [at 33.1 µM] | 
C#CCN(Cc1cc2c(=O)n(C)c(CN3CCN(C)CC3)nc2cc1Cl)c1ccc(C(=O)NCc2cccnc2)cc1 |  | inactive
CC(=O)N1CCc2ccc(O)c(OC3OC(COC4OCC(O)(CO)C4O)C(O)C(O)C3O)c2C1Cc1ccc(O)cc1 (stereo unspecified) | -16% [at 15.1 µM] | 
C=C[C@H]1CN2CC[C@H]1C[C@@H]2C(O)c1ccnc2ccc(OC)cc12 (stereo partly specified) | 42.3% [at 33.1 µM] | 
